Laboratory results taken from PubChem BioAssay (NCI).
About 83,000 compounds went through this panel and 20% of them were active in at least one assay; those are over-represented in the sample as a whole.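 Activity criterion: percent growth below 10, measured after cells in 96-well plates were exposed to a single compound concentration for 48 hours.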 A number with no mark means an inactive call. Calls of active or inactive are those of the source.

tested on: TK-10 renal; experiment: NCI-60 one-dose screen, 48 h (100 = growth as untreated, 0 = no growth, -100 = all killed); details: 10 µM unless noted

SMILES	growth
COC(=O)c1cccc(NC2=C(Cl)C(=O)C(C)=C(C)C2=O)c1	150%
Cn1cc(-c2nc(N)nnc2-c2c[nH]c3ccc(Br)cc23)c2cc(F)ccc21	131%
O=C(O)c1ccc(-n2c(=O)n(-c3cccc(C(F)(F)F)c3)c(=O)c3cc(-c4ccc(F)cc4F)ccc32)cc1	4.33% (active)
O=C1[C@H]2Cc3c([nH]c4ccccc34)[C@H](c3ccc(Br)cc3)N2C(=O)CN1C1CCN(CC2CCCCC2)CC1	121%
C#Cc1nc(/C=C/CCCCCCC(=O)NO)cs1	31.6%
C#CCN(C)CCCOc1ccc(NC(=O)CCCCCCCCC(=O)NO)cc1Cl	63.1%
NC(=O)c1ncn2c(=O)n(CCF)nnc12	44.3%
Cc1csc(/N=C(N)/N=C(\N)c2cccc(C#N)c2)n1	168%
C=C(C)[C@@H]1CC[C@]2(COCCCNCCCN)CC[C@]3(C)[C@H](CC[C@@H]4[C@@]5(C)CC[C@H](O)C(C)(C)[C@@H]5CC[C@]43C)[C@@H]12	-85.5% (active)
O=C(/C=C/c1cccc(F)c1)c1cccc(OCCCOc2cccc(C(=O)/C=C/c3cccc(F)c3)c2)c1	114%
Cc1ccc(C(=O)CSc2nc3ccccc3c(=O)n2C)cc1	134%
Cc1ccc2c(n1)C(=O)C(Cl)=C(Nc1ccc(C#N)cc1)C2=O	104%
CC(C)(O)c1cncc(-c2ccc3ncc(C#N)c(N4CCc5cc(F)c(Cl)cc54)c3c2)c1	14.3%

tested on: ACHN renal; experiment: as above; details: 10 µM unless noted

SMILES	growth
O=S(=O)(NCCCNc1nccc(-c2[nH]c(-c3ccccc3)nc2-c2ccc(F)c(O)c2)n1)c1cccc(F)c1	93.2%
Cn1cc(-c2cc3ncnc(Nc4ccc(NC(=O)Nc5cc(C(C)(C)C)on5)cc4)c3s2)cn1	27.1%
Cn1ncc2c(C(=O)c3ccc(F)cc3)nc(C(C)(C)C)nc21	99.1%
N#Cc1c(-c2cccs2)cc(-c2cnccn2)nc1SCC(=O)N/N=C/c1ccc(Cl)cc1	102%
O=C(/C=C/c1cc(Cl)ccc1Cl)Nc1ncc(Cc2ccc(Cl)cc2)s1	3.59% (active)
CNC(=O)c1cc(N2CCc3cc(NC(=O)Nc4ccc(N5CCN(C)CC5)c(C(F)(F)F)c4)ccc32)ccn1	85.6%
CCc1cc(O)ccc1Nc1cc(-c2ccc(-n3cccn3)cc2)[nH]n1	43.9%
COc1ccc2[nH]cc(-c3nc(N)nnc3-c3cn(C)c4ccc(Br)cc34)c2c1	40.5%
CCCCCCCCCCCC(=O)NC(C)(C)C(=O)N1CCCC1C(=O)NC(C)(C)C(=O)NC(C)(C)C(=O)N1CCCC1C(=O)NC(C)(C)C(=O)NC(C)(C)C(=O)N1CCCC1C(=O)NC(C)C(=O)NCCC(=O)NC(C)C(=O)NC(C)(C)C(=O)NC(C)(C)C(=O)NC(C)(C)C(=O)NCCC(=O)NC(C)(C)C(=O)NC(C)(C)C(=O)NC(C)(C)C(=O)NC(C)C(=O)NCCC(=O)O (stereo not drawn)	-100% (active)
CCCc1[nH]c(-c2cc(N)ccc2Cl)c2c1C(=O)CCCC2	107%
CC1=C(C)C(=O)C(Nc2ccc(C)cc2)=C(Br)C1=O	102%
O=S(=O)(Oc1ccc(-c2cn3ccsc3n2)cc1)c1cccc(C(F)(F)F)c1	98.4%
C#CCOc1cccc(/C(N)=N/C(N)=N/c2nc3ccccc3s2)c1	81.4%
CCOC(=O)c1c(NC(=O)c2ccc(C(F)(F)F)cc2)sc2c(CN3CCN(C)CC3)c(O)ccc12	-89.4% (active)
Cc1ccc(NC(=O)Nc2nc3ccc([N+](=O)[O-])cc3s2)cc1	1.63% (active)
CCOC(=O)c1c(NCC(=O)Nc2cccc([N+](=O)[O-])c2)sc(C(C)=O)c1C	-13.5% (active)
O=C(CCCCCCNC(=O)C(O)(O)C(F)(F)F)Nc1ccc(Br)cc1	-15.8% (active)
Cc1ccccc1N1CCN(C2=C(Cl)C(=O)c3ncccc3C2=O)CC1	-22.6% (active)
O=C1[C@@H]2Cc3c([nH]c4ccccc34)[C@H](c3ccc(Br)cc3)N2C(=O)CN1C1CCN(Cc2c(Cl)cccc2Cl)CC1	91.2%
Cc1ccc(CSC2=C(Cl)CN(c3ccc(Cl)cc3)C2=O)cc1	107%

SMILES	growth
COC(=O)CCCNCCCn1ccc2cc(NCc3cccc(-c4ccccc4)c3C)ccc21	77.8%
C#CCOc1ccccc1/C=N/Nc1nc(-c2ccc(Cl)cc2)cs1	95.3%
CC(=O)c1c([Si](C)(C)C)c2cc(C#N)ccn2c1C(=O)c1ccc(Br)cc1	82.1%
O=C(COc1ccc(/C=C2\C(=O)Nc3ccc(F)cc32)cc1)Nc1ccccc1	93.7%
COc1ccc(CC(C)=C(c2ccc(OCCN3CCCC3)cc2)c2ccc(OCCN3CCCC3)cc2)cc1	-96% (active)
O=C(CSc1nc2ccccc2c(=O)n1-c1ccc(S(=O)(=O)Nc2ccc(Cl)nn2)cc1)Nc1ccc(S(=O)(=O)Nc2ccc(Cl)nn2)cc1	98.2%
C=C(C)[C@@H]1CC[C@]2(COP(=O)(OCC)OCC)CC[C@]3(C)[C@H](CC[C@@H]4[C@@]5(C)CC[C@H](OP(=O)(OCC)OCC)C(C)(C)[C@@H]5CC[C@]43C)[C@@H]12	41.4%
COC(=O)c1cccc(NC2=C(Cl)C(=O)C(C)=C(C)C2=O)c1	104%
Cn1cc(-c2nc(N)nnc2-c2c[nH]c3ccc(Br)cc23)c2cc(F)ccc21	78.5%
O=C(O)c1ccc(-n2c(=O)n(-c3cccc(C(F)(F)F)c3)c(=O)c3cc(-c4ccc(F)cc4F)ccc32)cc1	1.36% (active)
O=C1[C@H]2Cc3c([nH]c4ccccc34)[C@H](c3ccc(Br)cc3)N2C(=O)CN1C1CCN(CC2CCCCC2)CC1	80.4%
C#Cc1nc(/C=C/CCCCCCC(=O)NO)cs1	-39.1% (active)
C#CCN(C)CCCOc1ccc(NC(=O)CCCCCCCCC(=O)NO)cc1Cl	80.4%
NC(=O)c1ncn2c(=O)n(CCF)nnc12	62.2%
Cc1csc(/N=C(N)/N=C(\N)c2cccc(C#N)c2)n1	84.9%
C=C(C)[C@@H]1CC[C@]2(COCCCNCCCN)CC[C@]3(C)[C@H](CC[C@@H]4[C@@]5(C)CC[C@H](O)C(C)(C)[C@@H]5CC[C@]43C)[C@@H]12	-98.6% (active)
O=C(/C=C/c1cccc(F)c1)c1cccc(OCCCOc2cccc(C(=O)/C=C/c3cccc(F)c3)c2)c1	89.4%
Cc1ccc(C(=O)CSc2nc3ccccc3c(=O)n2C)cc1	83.7%
Cc1ccc2c(n1)C(=O)C(Cl)=C(Nc1ccc(C#N)cc1)C2=O	-58.5% (active)
CC(C)(O)c1cncc(-c2ccc3ncc(C#N)c(N4CCc5cc(F)c(Cl)cc54)c3c2)c1	6.6% (active)
